We go through 34 compounds from PubChem BioAssay (NCI).

Compounds without any hit were thinned out: in the full panel of roughly 83,000, 20% have a hit.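 Compound tested at a single concentration for 48 hours in 96-well plates; a percent growth value below 10 was scored as active.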 Active and inactive are the calls of the source.

One test concerns T-47D breast. In words: NCI-60 one-dose screen, 48 h (100 = growth as untreated, 0 = no growth, -100 = all killed). As to conditions: 10 µM unless noted.
For `N#Cc1c(-c2cccc(Cl)c2)cc(-c2cccc(Cl)c2)[nH]c1=O`, the growth is 79.2% (inactive).
For `Cc1cccc(Cc2cnc(NC(=O)/C=C/c3ccco3)s2)c1`, the growth was 37.2% (inactive).
The same measure, in the same setting: then `N#CC1=C(c2ccc(Br)cc2)NC(SCC(=O)c2ccc(Br)cc2)NC1=O` (centres undefined), with 92.8% (inactive).
The same measure, in the same setting: in the case of `C[C@H](NC(=O)[C@@H]1CSSC[C@@H](NC(=O)c2nc3ccccc3cc2O)C(=O)NCC(=O)N1C)c1ccccc1` it was -35.6% (active); in that of `Cc1c2c(c(C)c3c1oc1cc(O)ccc13)C(=O)N(CCN1CCCCC1)C2=O`, 91.1% (inactive).
Same read-out and setting: then `CCCCCCCCCCCCCCCCCCOc1ccc(CC(=O)OCC[N+]2(C)CCCC2)cc1`, with 95.5% (inactive); and `COc1cccc(-c2nn(-c3ccccc3)cc2-c2ccnc(NCCCNC(=O)c3ccc(F)cc3)c2)c1`, with -0.248% (active).
For the compound `COC(=O)[C@H](CSC)N(C)C(=O)[C@@H]1CSSC[C@@H](NC(=O)c2nc3ccccc3cc2O)C(=O)NCC(=O)N1C`, the growth was 33.8% (inactive).
The same measure, in the same setting: then `COc1cccc(/C=C/C(=O)c2c(C)nc3ccccc3c2/C=C/c2ccc(C)cc2)c1OC`, with 29.1% (inactive); and `COc1ccc(S(=O)(=O)NCCNc2nccc(-c3c(-c4cccc(F)c4)nc4sccn34)n2)cc1`, with 25% (inactive).
For `COc1cccc(C(=O)NCCNc2cc(-c3cn(-c4ccccc4)nc3-c3cccc(OC)c3)ccn2)c1`, the growth was 22.1% (inactive).
On the same count and under the same terms, in the case of `CCCCOc1nc2ccccc2cc1C1CNC(=O)c2ccccc2N1` (centres undefined) it was 20.9% (inactive); in that of `O=C(CCc1nnc(CN(c2ccccc2)c2ccccc2)o1)c1nc2ccccc2[nH]1`, 74.4% (inactive).

Another test relates to BT-549 breast. The test is described as above. As to conditions: 10 µM unless noted.
Consider `O=C1N=c2cc3c(cc2=C/C1=C/c1sc(=S)n(CCc2ccc(O)cc2)c1O)OCCO3`, for which the growth is 78.5% (inactive).
The same measure, in the same setting: then `O=Cc1c[nH]c2ccc(-c3csc4ccccc34)cc12`, with 38.5% (inactive).
Turning to `O=C(Nc1ccccc1)Nc1cccc(Oc2nnc(Cl)c3ccccc23)c1`, the growth was 47.7% (inactive).
Same read-out and setting: then `NC(=O)c1ccc[n+]([C@@H]2O[C@H](COP(=O)([O-])OP(=O)(O)OC[C@H]3O[C@@H](n4cnc5c(N)ncnc54)[C@H](O)[C@@H]3O)[C@@H](O)[C@H]2O)c1`, with 95.9% (inactive); and `O=C1CCc2c(sc3[nH]c(=S)n(-c4ccc(OC(F)(F)F)cc4)c(=O)c23)C1`, with 38% (inactive).
Still for that read-out and setting: then `CC1(C)CC[C@]2(C(=O)N3CCOCC3)CC[C@]3(C)C(=CC[C@@H]4[C@@]5(C)CC[C@H](OC(=O)c6cccnc6)C(C)(C)[C@@H]5CC[C@]43C)[C@@H]2C1`, with 72.3% (inactive).
On to `COC(=O)[C@]12CC[C@@H](C)[C@H](C)[C@@H]1C1=CC[C@@H]3[C@@]4(C)C(C=O)=C[C@@](C)(COC(=O)c5ccco5)C4=CC[C@@]3(C)[C@]1(C)CC2`, for which the growth was 5.64% (active).
Turning to `O=[N+]([O-])c1ccc(-c2cc(-c3ccc(Nc4nc(Nc5ccc(Cl)cc5)nc(Nc5ccc(Cl)cc5)n4)cc3)no2)cc1`, the growth was 103% (inactive).
On the same count and under the same terms, then `CCCCCS(=O)(=O)Nc1ccc(C(=O)O)cc1`, with 107% (inactive); and `COc1ccc(-c2ccc3c(c2)sc2nc(-c4ccc(F)cc4)cn23)cc1`, with 105% (inactive).
On to `NC(=N\N=C/c1ccccc1[N+](=O)[O-])/C(N)=N\N=C/c1ccccc1[N+](=O)[O-]`, for which the growth is 116% (inactive).
Same read-out and setting: in the case of `O=C(COc1ccc(/C=C2\Oc3ccccc3C2=O)cc1)Nc1nc2c(s1)CCCC2` it was -13.9% (active); in that of `O=[N+]([O-])c1ccc(OCCO)cc1`, 109% (inactive); in that of `Cn1cc2c(c1)-c1nc(Nc3ccccc3)ncc1CC2`, 32.1% (inactive).
The same measure, in the same setting: then `CC1=C(SCCC(=O)OC(C[Se]C2=C(C)C(=O)c3ccccc3C2=O)C(=O)NCCCCCC(=O)OCc2ccccc2)C(=O)c2ccccc2C1=O` (centres undefined), with 67.3% (inactive); and `CC/C=C\C/C=C\C[C@H](O)C/C=C1/C(=O)C=C[C@@H]1C/C=C\CCCC(=O)O`, with -29.3% (active); and `COc1cccc(Nc2nccc(Nc3ccc4[nH]ncc4c3)n2)c1`, with -15.9% (active).
Same read-out and setting: then `COc1cccc(-c2nn(-c3ccccc3)cc2-c2ccnc(NCCNC(=O)c3ccccc3)c2)c1`, with 38.4% (inactive); and `COc1ccccc1CNCCCN1C(=O)c2ccc3c4c(ccc(c24)C1=O)C(=O)N(CCCNCCCCN)C3=O`, with -75.6% (active); and `COc1ccc2cc(-c3cc(OC)c(OC)c(OC)c3)c(=O)oc2c1`, with 50.1% (inactive).
As to `NC(=S)Nc1cccc(O)c1`, the growth is 78.8% (inactive).
